Measurements as given in PubChem BioAssay (EPA / NIEHS).
Where a structure was tested more than once in an assay, its records may differ in their call. Calls of active or inactive are those of the source. Rule for the calls: active = hit-call score of the fitted dose curve at least 0.9, where 1 is the maximum; inactive = score below 0.9.

Read-out: Monocyte Chemoattractant Protein-1 (MCP1), CCL2 (gene 6347)
Assay: BSK_4H_MCP1: BioMAP Diversity Plus: 4H Assay for Monocyte Chemoattractant Protein-1 (MCP1) Biomarker Activity (AID 2283018)
Conditions: primary human endothelial cells (HUVEC); actives raise or lower the signal
Protocol: BSK_4H is a cell-based, multiplexed-readout assay that uses umbilical vein endothelium, a human vascular primary cell, with measurements taken at 24 hours after chemical dosing in a 96-well plate.BSK_4H_MCP1 is an assay component measured in the BSK_4H assay. It measures MCP-1 antibody related to regulation of gene expression using ELISA technology.Data from the assay component BSK_4H_MCP1 was analyzed into 1 assay endpoint. This assay endpoint, BSK_4H_MCP1, was analyzed with bidirectional fitting relative to DMSO as the negative control and baseline of activity. Using a type of binding reporter, gain or loss-of-signal activity can be used to understand changes in the signaling as they relate to the gene CCL2. Furthermore, this assay endpoint can be referred to as a primary readout, because this assay has produced multiple assay endpoints where this one serves a signaling function. To generalize the intended target to other relatable targets, this assay endpoint is annotated to the cytokine intended target family, where the subfamily is chemotactic factor.
The levels of cell surface (or secreted, indicated by the prefix "s") biomarker endpoints were measured by ELISA. Overt cytotoxicity to cells in confluent adherent cultures (all systems other than the BT system) was assessed by measuring total protein levels using sulforhodamine B (SRB) staining in parallel cultures at the time of biomarker measurements, indicated as SRB endpoints. For proliferation assays for adherent cell types, individual cell types are cultured at sub-confluence and relative cell numbers quantified by SRB staining at time points optimized for each system (48 h: 3C and CASM3C systems; 72 h: BT and HDF3CGF systems; 96 h: SAg system). SRB was performed by staining cells with 0.1% SRB after fixation with 10% TCA and reading wells at 560 nm.Viability and proliferation of PBMC (T cells) was quantified by Alamar Blue reduction for the SAg and BT systems. For PBMC viability (referred to as PBMC Cytotoxicity within the assay endpoint names), cells were plated (75,000/well in a 96-well plate) and then chemical samples added for 1 h before addition of activators, SEB and TSST-1 (20 ng/mL final concentration each). Cells were incubated for 90 h. Then, Alamar Blue (20 uL/well) (Invitrogen, Cat DAL1100) was added for 6 h, and the plates were read with a fluorescence microplate reader at 546/580 nm (excitation/emission). For PBMC proliferation, cells were plated and activated as above but incubated for only 16 h prior to addition of Alamar Blue. Plates were read after 6 h.

SMILES	outcome	AC50
C=CC(=O)OCC(F)(F)C(F)F	inactive	
CC(C)(C)c1ccccc1OP(=O)(Oc1ccccc1)Oc1ccccc1		13.6 µM (active)
c1ccc2c(c1)Nc1ccccc1S2	inactive	
N#Cc1c(-c2ccc(Cl)cc2)[nH]c(C(F)(F)F)c1Br		0.14 µM (active)
CN(C)C(=O)Cl	inactive	
COP(N)(=S)OC	inactive	
c1ccc2c(c1)sc1ccccc12	inactive	
ClC(Cl)c1ccccc1	inactive	
CC(O)C(F)(F)C(F)(F)F (stereo not given)	inactive	
CC(C)(C)c1ccc(O)cc1	inactive	
Cc1cccc(N)c1	inactive	
CCC(C)(C)c1ccc(O)cc1	inactive	
Cc1ccc(O)cc1C	inactive	
CCNc1nc(Cl)nc(NC(C)(C)C)n1	inactive	
O=P(Oc1ccccc1)(Oc1ccccc1)Oc1ccccc1		13.6 µM (active)
CCCCC(CC)COP(=O)(Oc1ccccc1)Oc1ccccc1 (stereo not given)		7.85 µM (active)
FC(F)(F)C(F)(C(F)(F)F)C(F)(F)C(F)(F)CC1CO1 (stereo not given)	inactive	
CCOP(=S)(OCC)SCSCC	inactive	
O=S1(=O)OCC2C(CO1)C1(Cl)C(Cl)=C(Cl)C2(Cl)C1(Cl)Cl (stereo not given)		10.1 µM (active)
CC(C)(C)OOC(C)(C)C	inactive	

SMILES	outcome	AC50
CCOc1ccc(C(C)(C)COCc2cccc(Oc3ccccc3)c2)cc1	inactive	
OCC1CO1 (stereo not given)	inactive	
c1cc2c3c(cccc3c1)CC2	inactive	
O=S(=O)(F)C(F)(F)C(F)(F)C(F)(F)C(F)(F)C(F)(F)C(F)(F)C(F)(F)C(F)(F)F	inactive	
CCCCN(CCCC)N=O	inactive	
CC(Cl)CN(C)C (stereo not given)	inactive	
O=C(O)C(F)(F)OC(F)(F)C(F)(F)OC(F)(F)F	inactive	
CC(Cl)(Cl)C(=O)O	inactive	
O=C(O)C=CC(F)(C(F)(F)F)C(F)(F)F	inactive	
Cc1ccc([N+](=O)[O-])cc1C	inactive	
O=P(OCC(Br)CBr)(OCC(Br)CBr)OCC(Br)CBr (stereo not given)		3.45 µM (active)
Nc1ccc([N+](=O)[O-])cc1Cl	inactive	
OCC(F)(F)OC(F)(F)C(F)(F)OC(F)(F)C(F)(F)OC(F)(F)F	inactive	45.4 µM (active)
CCOC(=O)c1ccccc1C(=O)OCC	inactive	
Nc1cc2c3c(c1)C(c1ccccc1)=N[C@@H](NC(=O)c1cccnc1)C(=O)N3CC2	inactive	
CCC1(c2ccccc2)C(=O)N=C(O)NC1=O (stereo not given)	inactive	
CC(Cc1ccc(OCC(=O)O)cc1)NCC(O)c1csc(C(F)(F)F)n1 (stereo not given)	inactive	
CCCCOCCOP(=O)(OCCOCCCC)OCCOCCCC	inactive	
Nc1ccc2ccccc2c1	inactive	
